Inconclusive results are not listed. Where a call stands in place of a potency, no number is given. Active and inactive are the calls of the source. Unless noted, calls follow the shape of the dose curve; as a rule, active = well fitted curve in the direction sought with a large enough effect; inconclusive = small, poorly fitted or top-dose-only effect, or another doubt; inactive = no such curve, though single readings can be large; an effect the other way counts as inactive or inconclusive.
What was measured:
[1] = qHTS Assay for Lipid Storage Modulators (AID 1519; calls by dose curve); conditions: Drosophila S3 cells, BODIPY lipid droplet/cell ratio, laser cytometry, cells loaded with oleic acid
Outline: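 Cells seeded at 5,000 per well were treated with compounds over a concentration series and loaded with oleic acid (400 uM, as added). Lipid droplet fluorescence (488 nm excitation, 500-530 nm channel) was read by laser-scanning cytometry and normalized to 20 uM Triacsin C.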

[2] = molecular target: DNA repair nuclease/redox regulator APEX1 (Homo sapiens) (UniProt P27695); test: qHTS Validation Assay for Inhibitors of the Human Apurinic/apyrimidinic Endonuclease 1 (APE1) (AID 1705;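 also: TAMRA fluorescence gain over two minutes as APE1 cuts a quenched THF abasic duplex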)
Sequence of DNA repair nuclease/redox regulator APEX1 (Homo sapiens) (P27695 whole entry, looked up): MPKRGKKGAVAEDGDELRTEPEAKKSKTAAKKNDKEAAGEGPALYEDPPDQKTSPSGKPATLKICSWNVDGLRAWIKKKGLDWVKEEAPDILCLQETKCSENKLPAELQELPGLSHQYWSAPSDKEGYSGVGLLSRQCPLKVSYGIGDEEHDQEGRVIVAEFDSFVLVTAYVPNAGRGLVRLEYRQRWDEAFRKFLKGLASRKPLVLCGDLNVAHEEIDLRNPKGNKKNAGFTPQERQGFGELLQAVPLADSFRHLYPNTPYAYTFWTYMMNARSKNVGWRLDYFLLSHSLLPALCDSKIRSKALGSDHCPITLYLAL
Outline: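 Endonuclease activity of human APE1 is followed as dequenching when the enzyme incises a tetrahydrofuran abasic site in a short duplex labelled 5'-TAMRA/3'-BHQ-2 (50 nM final), after 15 min enzyme–compound preincubation at room temperature.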

[3] = Counterscreen for APE1 Inhibitors: Fluorescent Dye Displacement Validation Assay (AID 1707)
Outline: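 Thiazole Orange displacement from dsDNA: 250 nM ThO with 50 nM TAMRA-labelled abasic-site (tetrahydrofuran) duplex in 50 mM Tris-HCl pH7.5, 50mM NaCl, 2 mM MgCl2, 0.01% Tween-20. Loss of endpoint fluorescence (ex 480 nm, em 540 nm) flags DNA binders.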

[4] = qHTS for differential inhibitors of proliferation of Plasmodium falciparum line 7G8 (AID 1815);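 also: potency is read from the fitted curve at half-maximal effect; parasite growth measured after three days of incubation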
[5] = qHTS for differential inhibitors of proliferation of Plasmodium falciparum line W2 (AID 1883); conditions: Potency: Plasmodium falciparum W2 proliferation inhibition;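 also: potency is read from the fitted curve at half-maximal effect; parasites grown with compound for 72 h before lysis and staining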
[6] = molecular target: ATP-dependent DNA helicase Q1 (Homo sapiens) (UniProt P46063); test: qHTS Validation Assay for Inhibitors of RecQ-Like Dna Helicase 1 (RECQ1) (AID 2353)
Sequence of ATP-dependent DNA helicase Q1 (Homo sapiens) (P46063 whole entry, looked up): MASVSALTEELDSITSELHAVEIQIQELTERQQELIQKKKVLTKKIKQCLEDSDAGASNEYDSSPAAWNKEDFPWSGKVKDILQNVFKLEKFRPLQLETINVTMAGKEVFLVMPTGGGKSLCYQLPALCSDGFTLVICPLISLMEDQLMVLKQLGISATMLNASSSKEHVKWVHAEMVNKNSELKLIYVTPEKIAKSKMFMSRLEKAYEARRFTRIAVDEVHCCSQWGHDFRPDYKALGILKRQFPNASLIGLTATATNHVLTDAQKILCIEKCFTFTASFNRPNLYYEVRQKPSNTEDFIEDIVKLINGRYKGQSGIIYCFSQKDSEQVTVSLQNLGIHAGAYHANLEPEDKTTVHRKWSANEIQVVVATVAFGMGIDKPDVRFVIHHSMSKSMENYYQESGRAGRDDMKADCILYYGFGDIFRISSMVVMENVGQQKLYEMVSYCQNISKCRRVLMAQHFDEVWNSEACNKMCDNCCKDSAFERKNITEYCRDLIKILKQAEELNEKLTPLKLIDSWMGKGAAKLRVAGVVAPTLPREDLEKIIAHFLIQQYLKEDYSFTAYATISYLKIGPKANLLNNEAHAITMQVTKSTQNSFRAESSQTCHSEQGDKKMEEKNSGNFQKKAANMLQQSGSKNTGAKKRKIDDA
Outline: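 50 nM RECQ1T1 preincubated 15 min with compound in Tris pH 8.0 buffer with MgCl2, DTT, Tween-20 and 2.5 ug/ml poly(dI-dC); started with 200 nM TAMRA/BHQ-2 forked duplex and 2 mM ATP. Unwinding read as fluorescence (525/598 nm), two reads 2 h apart.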

[7] = molecular target: RecQ-like DNA helicase BLM (Homo sapiens) (UniProt P54132); test: qHTS Validation Assay for Inhibitors of Bloom's syndrome helicase (BLM) (AID 2364)
Sequence of RecQ-like DNA helicase BLM (Homo sapiens) (P54132 whole entry, looked up): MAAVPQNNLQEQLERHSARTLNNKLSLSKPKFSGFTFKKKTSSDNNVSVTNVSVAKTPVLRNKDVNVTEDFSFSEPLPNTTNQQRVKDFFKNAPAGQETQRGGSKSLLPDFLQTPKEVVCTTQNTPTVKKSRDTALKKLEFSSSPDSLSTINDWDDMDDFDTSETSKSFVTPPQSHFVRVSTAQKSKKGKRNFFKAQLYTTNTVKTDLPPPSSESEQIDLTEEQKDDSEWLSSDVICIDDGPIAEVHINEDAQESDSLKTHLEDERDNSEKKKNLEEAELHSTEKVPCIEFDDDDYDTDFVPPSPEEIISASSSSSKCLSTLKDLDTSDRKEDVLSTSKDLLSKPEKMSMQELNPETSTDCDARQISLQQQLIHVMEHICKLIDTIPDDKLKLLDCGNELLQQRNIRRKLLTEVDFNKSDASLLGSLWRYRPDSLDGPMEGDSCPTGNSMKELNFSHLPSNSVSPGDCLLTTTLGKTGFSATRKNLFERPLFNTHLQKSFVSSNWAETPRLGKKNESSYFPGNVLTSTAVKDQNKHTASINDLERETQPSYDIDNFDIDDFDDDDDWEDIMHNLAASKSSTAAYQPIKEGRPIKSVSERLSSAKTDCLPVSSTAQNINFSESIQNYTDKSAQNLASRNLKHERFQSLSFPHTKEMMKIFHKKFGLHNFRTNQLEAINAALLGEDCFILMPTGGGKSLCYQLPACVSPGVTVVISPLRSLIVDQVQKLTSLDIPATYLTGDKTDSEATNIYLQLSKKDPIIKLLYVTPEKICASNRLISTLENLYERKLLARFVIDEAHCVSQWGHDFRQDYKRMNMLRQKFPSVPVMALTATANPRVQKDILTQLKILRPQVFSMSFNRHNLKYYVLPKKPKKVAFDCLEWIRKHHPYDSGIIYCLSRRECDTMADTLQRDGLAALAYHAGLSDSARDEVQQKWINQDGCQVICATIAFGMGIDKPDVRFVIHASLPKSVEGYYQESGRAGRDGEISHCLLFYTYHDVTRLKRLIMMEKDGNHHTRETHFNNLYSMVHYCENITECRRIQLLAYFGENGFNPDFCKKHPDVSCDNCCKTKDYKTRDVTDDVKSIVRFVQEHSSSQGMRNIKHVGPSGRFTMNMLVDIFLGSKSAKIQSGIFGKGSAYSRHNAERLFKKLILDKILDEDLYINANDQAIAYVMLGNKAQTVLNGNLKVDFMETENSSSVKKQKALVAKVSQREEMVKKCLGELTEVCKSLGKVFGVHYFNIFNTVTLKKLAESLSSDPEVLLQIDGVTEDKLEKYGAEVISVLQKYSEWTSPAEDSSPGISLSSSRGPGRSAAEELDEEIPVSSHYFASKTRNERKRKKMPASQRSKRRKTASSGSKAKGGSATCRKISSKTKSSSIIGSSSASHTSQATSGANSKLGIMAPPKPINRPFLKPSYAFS
Outline: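 BLM 50 nM in 25 mM Tris-HCl pH 8.0, 5 mM NaCl, 2 mM MgCl2, 1 mM DTT, 0.01% Tween-20, 2.5 ug/ml poly(dI-dC); 15 min cpd preinc, RT. Start: 200 nM forked DNA + 2 mM ATP (final). TAMRA read, 2 reads 2 h apart.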

[8] = Quantitative high throughput screen for delayed death inhibitors of the malarial parasite plastid, 96 hour incubation (AID 488745); also: nearly all actives have a fitted effect of over 70% in size
Outline: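 P. falciparum carrying an integrated firefly luciferase reporter, grown in erythrocytes (2% hematocrit, 0.1% parasitemia final) in RPMI 1640/0.5% Albumax, was exposed to compound for 96 h (two generations) at 37 C, 5% CO2. Luminescence decrease indicated growth inhibition.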

[9] = Quantitative high throughput screen for delayed death inhibitors of the malarial parasite plastid, 48 hour incubation (AID 488752); also: nearly all actives have a fitted effect of over 65% in size
Outline: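 Erythrocytes infected with P. falciparum carrying an integrated firefly luciferase reporter (2% hematocrit, 0.1% parasitemia final) were exposed to compounds in RPMI 1640/0.5% Albumax for 48 h at 37 C, 5% CO2. Growth inhibition was scored as reduced luminescence.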

[10] = molecular target: M-phase phosphoprotein 8 (Homo sapiens) (UniProt Q99549); test: qHTS Validation Assay for Inhibitors for MPP8 Chromodomain Interactions with Methylated Histone Tails (AID 488949);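 also: AlphaScreen signal from MPP8 chromodomain bound to biotinylated H3K9me3 peptide; top concentration of the series differs between compounds; nearly all actives have a fitted effect of over 55% in size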
Outline: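 Disruption of the preformed MPP8–trimethyl-H3K9 peptide complex (both 50 nM, 30 min, RT) is measured after 30 min compound exposure, using AlphaScreen proximity beads; aurintricarboxylic acid titration serves as plate control.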

[11] = molecular target: Thyrotropin receptor (Homo sapiens) (UniProt P16473); test: qHTS Assay for Antagonists of the Thyroid Stimulating Hormone Receptor (AID 488980)
Sequence of Thyrotropin receptor (Homo sapiens) (P16473 whole entry, looked up): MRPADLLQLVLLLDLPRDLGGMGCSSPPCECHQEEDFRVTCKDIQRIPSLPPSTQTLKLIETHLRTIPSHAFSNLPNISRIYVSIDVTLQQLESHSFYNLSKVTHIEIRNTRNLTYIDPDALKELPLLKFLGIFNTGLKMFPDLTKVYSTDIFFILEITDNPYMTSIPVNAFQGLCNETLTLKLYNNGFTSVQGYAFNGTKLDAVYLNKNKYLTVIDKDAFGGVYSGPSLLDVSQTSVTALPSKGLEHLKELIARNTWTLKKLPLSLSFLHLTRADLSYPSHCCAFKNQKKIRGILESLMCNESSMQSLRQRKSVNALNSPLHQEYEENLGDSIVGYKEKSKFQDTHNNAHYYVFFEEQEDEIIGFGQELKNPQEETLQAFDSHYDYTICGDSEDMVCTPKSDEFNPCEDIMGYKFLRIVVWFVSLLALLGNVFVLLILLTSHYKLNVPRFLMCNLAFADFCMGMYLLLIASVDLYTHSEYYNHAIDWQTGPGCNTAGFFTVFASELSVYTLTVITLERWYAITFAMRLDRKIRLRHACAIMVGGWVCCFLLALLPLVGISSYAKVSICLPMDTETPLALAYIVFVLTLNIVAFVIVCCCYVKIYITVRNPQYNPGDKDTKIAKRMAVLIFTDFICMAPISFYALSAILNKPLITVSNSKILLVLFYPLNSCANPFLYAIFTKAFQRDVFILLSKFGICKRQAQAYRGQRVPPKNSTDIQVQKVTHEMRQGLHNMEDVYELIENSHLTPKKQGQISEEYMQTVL
Outline: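 Cells expressing human TSHR (HEK293) are dispensed in HBSS/HEPES containing 70 uM RO 20-1724, compound is added, then TSH at EC80 (4 nM final). Antibody in lysis buffer follows, 30 minutes at room temperature before HTRF detection.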

[12] = molecular target: Thyrotropin-releasing hormone receptor (Homo sapiens) (UniProt P34981); test: qHTS for Small Molecule Agonists and Allosteric Enhancers of Human TRH Receptor: Validation Screen for Agonists (AID 493127;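 active = calcium activation more than 3 SD above the typical response in the agonist read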;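 also: intracellular calcium rise by fluo-8 fluorescence before TRH EC20 addition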); conditions: TRH receptor agonist cell assay; at 2 µM; stronger effect = higher value
Sequence of Thyrotropin-releasing hormone receptor (Homo sapiens) (P34981 whole entry, looked up): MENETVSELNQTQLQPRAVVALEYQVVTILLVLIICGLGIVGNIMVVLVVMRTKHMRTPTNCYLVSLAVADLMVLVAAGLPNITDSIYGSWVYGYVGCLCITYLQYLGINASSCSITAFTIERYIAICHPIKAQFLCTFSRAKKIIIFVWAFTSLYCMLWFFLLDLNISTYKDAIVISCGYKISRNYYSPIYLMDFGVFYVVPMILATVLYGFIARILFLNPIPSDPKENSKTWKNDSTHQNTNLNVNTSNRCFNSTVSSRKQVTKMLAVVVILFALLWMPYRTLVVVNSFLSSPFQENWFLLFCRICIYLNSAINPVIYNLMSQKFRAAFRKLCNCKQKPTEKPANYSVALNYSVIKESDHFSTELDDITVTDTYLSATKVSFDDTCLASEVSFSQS
Outline: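 TRHR-expressing cells were plated overnight in serum-containing medium, then loaded with fluo-8 calcium dye at room temperature for 30 min–1.5 h. After a 10 s baseline, compound was pin-transferred and calcium fluorescence (ex 480/em 530) read kinetically for agonist response.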

[13] = molecular target: Galactokinase (Homo sapiens) (UniProt P51570); test: qHTS Validation Assay for Inhibitors of Human Galactokinase (GALK) (AID 493189)
Outline: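 Compounds were pin-transferred into ATP buffer, then GALK-galactose mix was added (final 5 nM enzyme, 100 uM galactose, 35 uM ATP). After 1 h at room temperature, remaining ATP was measured luminescently.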

[14] = Validation screen for small molecules that induce DNA re-replication in SW480 colon adenocarcinoma cells (AID 504364)
Outline: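 SW480 cells seeded at 250 per well were exposed to compound or DMSO for 48 hr at 37 C, 5% CO2, then stained with Hoechst for 40 min. DNA content per nucleus was imaged (405 nm ex, 500-530 nm em).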

[15] = molecular target: Ubiquitin carboxyl-terminal hydrolase 1 (Homo sapiens) (UniProt O94782); test: Inhibitors of USP1/UAF1: Pilot qHTS (AID 504865);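 also: rhodamine fluorescence freed from ubiquitin-rhodamine substrate followed over time; top concentration of the series differs between compounds; nearly all actives have a fitted effect of over 35% in size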
Sequence of Ubiquitin carboxyl-terminal hydrolase 1 (Homo sapiens) (O94782 whole entry, looked up): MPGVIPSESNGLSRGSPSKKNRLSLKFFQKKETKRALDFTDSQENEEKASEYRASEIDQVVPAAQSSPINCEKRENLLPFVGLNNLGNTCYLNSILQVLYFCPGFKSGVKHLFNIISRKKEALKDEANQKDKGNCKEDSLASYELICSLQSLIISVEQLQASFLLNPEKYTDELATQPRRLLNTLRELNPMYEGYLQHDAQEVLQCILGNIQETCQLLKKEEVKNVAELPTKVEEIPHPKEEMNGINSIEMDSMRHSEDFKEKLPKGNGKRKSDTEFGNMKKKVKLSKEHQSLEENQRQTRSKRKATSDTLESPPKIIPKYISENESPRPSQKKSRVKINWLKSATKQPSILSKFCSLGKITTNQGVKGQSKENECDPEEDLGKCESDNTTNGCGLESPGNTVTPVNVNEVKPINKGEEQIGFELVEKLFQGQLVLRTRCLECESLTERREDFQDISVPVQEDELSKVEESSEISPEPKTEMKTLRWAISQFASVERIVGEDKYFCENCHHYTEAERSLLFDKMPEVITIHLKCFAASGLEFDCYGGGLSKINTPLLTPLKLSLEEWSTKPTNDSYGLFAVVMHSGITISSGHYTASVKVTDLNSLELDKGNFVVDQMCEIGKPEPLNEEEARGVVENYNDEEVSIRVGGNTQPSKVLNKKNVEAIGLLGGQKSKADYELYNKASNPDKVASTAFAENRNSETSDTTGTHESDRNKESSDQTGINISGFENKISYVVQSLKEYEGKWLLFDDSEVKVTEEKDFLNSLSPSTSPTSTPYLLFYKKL
Outline: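 Kinetic fluorescence assay: 1nM USP1/UAF1, 15 min compound preincubation, then 150nM Ub-Rho; 480/540 nm.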

[16] = molecular target: DNA dC->dU-editing enzyme APOBEC-3G (Homo sapiens) (UniProt Q9HC16); test: qHTS for inhibitors of Vif-A3G interactions: Validation (AID 588379)
Sequence of DNA dC->dU-editing enzyme APOBEC-3G (Homo sapiens) (Q9HC16 whole entry, looked up): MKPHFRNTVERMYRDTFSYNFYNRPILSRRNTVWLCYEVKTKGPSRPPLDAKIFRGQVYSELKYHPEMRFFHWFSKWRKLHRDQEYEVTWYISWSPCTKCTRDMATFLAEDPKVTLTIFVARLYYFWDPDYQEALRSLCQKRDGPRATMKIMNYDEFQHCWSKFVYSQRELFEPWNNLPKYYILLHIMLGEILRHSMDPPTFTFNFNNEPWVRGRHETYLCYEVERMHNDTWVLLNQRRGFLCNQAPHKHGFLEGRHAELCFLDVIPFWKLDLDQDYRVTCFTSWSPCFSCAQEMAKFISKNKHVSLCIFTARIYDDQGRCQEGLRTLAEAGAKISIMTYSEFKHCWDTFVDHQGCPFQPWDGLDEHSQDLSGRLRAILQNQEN
Outline: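 HeLa cells stably expressing Vif and A3G-eYFP, 700 cells/well, incubated overnight at 37 deg C, then exposed to compound overnight at 37 deg C. Inhibition of Vif-mediated degradation read as increased yellow fluorescence (Ex 488/Em 500-530) by laser-scanning cytometry.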

[17] = system: Zika virus NS2B-NS3 protease; test: Primary screen GU AMC qHTS for Zika virus inhibitors (AID 1347154); also: nearly all actives have a fitted effect of over 70% in size
Outline: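 Unlinked Zika NS2B hydrophilic domain/NS3 protease domain noncovalent complex (25 nM final) in 10 mM Tris-HCl pH 8.0, 0.01% Tween 20, with AMC peptide substrate. Fluorescence (ex 340, em 450 nm) change over 15 min, room temperature; percent inhibition fitted to 4-parameter Hill equation.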

[18] = Primary qHTS for small molecule stabilizers of the endoplasmic reticulum resident proteome: Secreted ER Calcium Modulated Protein (SERCaMP) assay (AID 1508630)
Outline: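 GLuc-SERCaMP-expressing SH-SY5Y cells, pretreated 16 h with compound, are challenged with thapsigargin to empty ER calcium stores; after 4 h, coelenterazine is added directly to the medium and luminescence is imaged.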

## NCCCCCCNS(=O)(=O)c1cccc2c(Cl)cccc12
[1]; at 57.5 µM (top of the series)
  activity change, negative = inhibition: 3.12% (inactive)
[1]; measured here: cell count channel max response
  max response: 13.8%
[1]; measured here: lipid channel max response
  max response: 16.8%
[2]
  Potency: inactive
[3]
  Potency: inactive
[4]
  Potency: 11.2 µM (active)
[5]
  Potency: 12.6 µM (active)
[6]
  Potency: inactive
[7]
  Potency: inactive
[8]
  Potency: inactive
[9]
  Potency: inactive
[10]
  Potency: inactive
[11]
  outcome: inactive
[12]
  activation: 2.44% (inactive)
[13]
  outcome: inactive
[14]
  outcome: inactive
[15]
  Potency: inactive
[16]
  Potency: inactive
[17]
  Potency: inactive
[18]
  Potency: inactive

— PubChem BioAssay (NCATS)
